These results are taken from the OligoGym collection.
Note: reference of the scale not given here.

The target in one assay is FBXO27. In words: pooled miR-30 sensor sort-seq; sequence = guide strand. The note with it: shRNA.
Sequence TGATATATTATTCTTACTGTTT returned a sensor-assay potency score (higher = more potent) of -0.893.

Sequence TTTTTTAACGTAGACTTTCAGC had a sensor-assay potency score (higher = more potent) of -0.574.

TTGATGTTGGAGAACACGTGGG showed a sensor-assay potency score (higher = more potent) of -0.501.

TTACAGGTCCTTGAGGATCAGG came in with a sensor-assay potency score (higher = more potent) of -1.43.

Consider TCTGGTAGTTTCTAGAACCTGA, for which the sensor-assay potency score (higher = more potent) was 0.603.

Take TGTTGCACCATCCACTTTCGGA: the sensor-assay potency score (higher = more potent) was -0.815.

TTATCTAGAACAGTCTGGTTGG: the sensor-assay potency score (higher = more potent) was determined as 0.434.

As to TTTAACGTAGACTTTCAGCTGC, the sensor-assay potency score (higher = more potent) was 0.647.

TTTATCTAGAACAGTCTGGTTG: the sensor-assay potency score (higher = more potent) came to 0.00929.

As for TTTTCCTCCACCACCCAGCCGT, the sensor-assay potency score (higher = more potent) was -0.662.

Regarding AATTTATCTAGAACAGTCTGGT, the sensor-assay potency score (higher = more potent) amounted to 0.248.

Sequence TTTTTTTTTAACGTAGACTTTC yielded a sensor-assay potency score (higher = more potent) of -0.903.

In the next assay the target is FBXO43. The description is as above. The note with it: shRNA.
Sequence AACCTTAACATATTCTTCCTGT gave a sensor-assay potency score (higher = more potent) of 0.212.

Sequence TTCATGTCCACTATTTTCCTGT registered a sensor-assay potency score (higher = more potent) of 0.372.

TAATTCTGTTAAGATGTCCAGT gave a sensor-assay potency score (higher = more potent) of -0.342.

Sequence TTGAACAACAATTTCACGCCAA returned a sensor-assay potency score (higher = more potent) of 0.6.

As for TTATCTATATTATCAAAGCTAC, the sensor-assay potency score (higher = more potent) is -0.969.

The sequence TTTGACTGCATGAAGTCACTTC registered a sensor-assay potency score (higher = more potent) of 0.521.
